Measurements published in PubChem BioAssay (NCI).
Compounds without any hit were thinned out: in the full panel of roughly 83,000, 20% have a hit.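 Each cell line was grown in a 96-well plate and treated with one concentration of compound for 48 hours. Values below 10 were considered active.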 Values without a mark were called inactive. Calls of active or inactive are those of the source.

These compounds were tested on HL-60(TB) leukemia (assay: NCI-60 one-dose screen, 48 h (100 = growth as untreated, 0 = no growth, -100 = all killed)). Conditions: 10 µM unless noted.
For C=C(C=O)[C@@H]1CC=C(C=O)CC1, the growth was -33.2% (active). C=C(C)COc1ccc(C(C)(C)C)cc1 was tested, and the growth was 104%. COc1ccc(C2=Nc3c/c(=C\c4c(O)[nH]c5cc(Cl)ccc45)ccc3=N2)cc1 showed a growth of 12.4%. O=C(C[n+]1cccc(Br)c1)c1ccc2c(c1)CCCC2 was tested, and the growth was 83.6%. In the case of COc1ccc(C[n+]2c3ccccc3n3c4ccc(N)cc4ccc32)c(OC)c1OC, the growth is reported as -6.46% (active). Compound COc1ccc(-c2cc3c(oc2=O)-c2ccccc2OC3OC(C)=O)cc1 (configuration not stated) has a growth of 85.8%. With Cc1cc(C)nc(SCC(=O)Nc2cccc(N=Cc3ccccc3O)c2)n1 the growth was 96.6%. Compound CC1=CC(=NN=c2cc(C)n([O-])c(C)c2)C=C(C)[N+]1=O has a growth of 37.6%. CC(C)n1nc(-c2ccc3oc(N)nc3c2)c2c(N)ncnc21 gave a growth of 11.4%. In the case of CN1CCN(Cc2cc(NC(=O)c3cccc(C#Cc4cccc5[nH]nc(N)c45)c3)cc(C(F)(F)F)c2)CC1, the growth is reported as 0.0221% (active). CCNc1nc2c(cnn2C)c(=O)[nH]1 showed a growth of 94.3%. Work on CC[C@]12C=CCN3CC[C@@]4(c5cc([C@H]6CCC(=O)N6)c(OC)cc5N(C)[C@H]4[C@@](O)(C(=O)OC)[C@@H]1OC(C)=O)[C@@H]32 yielded a growth of 109% [2.5 µM]. Compound C=CC(COC(c1ccccc1)(c1ccccc1)c1ccccc1)N(CC)CC (configuration not stated) has a growth of 48.1%. With COc1ccc(C=Nc2c(C(=O)Nc3cccc(Cl)c3C)sc3nc(C)c(C(=O)/C=C/c4ccc(OC)cc4)cc23)cc1 the growth was 9.38% (active). Compound O=C(Nc1ccccc1F)Nc1ccccc1Cl has a growth of 52%. In the case of Cc1nn(-c2nc(-c3cc4ccccc4oc3=O)cs2)c(C)c1N=Nc1ccccc1, the growth is reported as 101%. With COc1cccc(-c2cc(-c3ccc(Nc4nc(Nc5ccc(Cl)cc5)nc(Nc5ccc(Cl)cc5)n4)cc3)nc(N)c2C#N)c1 the growth was 24.5%. Work on CCCCCCCCCCCCCCCCCC1=NCCN1CS(=O)(=O)O yielded a growth of 24.2%. In the case of O=C1/C(=C/c2ccc(Cl)cc2)CN(C(=O)CCN2CCC(=NO)CC2)C/C1=C\c1ccc(Cl)cc1, the growth is reported as -13% (active). CCN1C(=O)N(CC)C2C1NC(=S)N2/N=C/C=C/c1ccccc1OC (configuration not stated) was tested, and the growth was -20.8% (active). For Cc1nc([P+](c2ccccc2)(c2ccccc2)c2ccccc2)c(Sc2sc(-c3ccccc3)nc2[P+](c2ccccc2)(c2ccccc2)c2ccccc2)o1, the growth was -17.9% (active). Work on C=C(CC(=O)OC)C(C)=O yielded a growth of 95.8%. Work on CCOC(=O)c1ccc(N2C(=O)C(Cl)(c3ccccc3)C2c2ccco2)cc1 (configuration not stated) yielded a growth of 66%. For CO[C@H]1C[C@@H]2CC[C@@H](C)[C@@](O)(O2)C(=O)C(=O)N2CCCC[C@H]2C(=O)O[C@H]([C@H](C)C[C@@H]2CC[C@@H](OP(C)(C)=O)[C@H](OC)C2)CC(=O)[C@H](C)/C=C(\C)[C@@H](O)[C@@H](OC)C(=O)[C@H](C)C[C@H](C)\C=C/C=C/C=C/1C, the growth was 76.4%. Compound CN1C(=O)CN2CCc3ccccc3C2c2cc(Cl)ccc21 (configuration not stated) has a growth of 86.8%. In the case of COc1cc2c(cc1O)CC[C@@H]1[C@@H]2CC[C@]2(C)[C@@H](OCCN(C)C)CC[C@@H]12, the growth is reported as 87.6%. Cc1c(O)nc(N)[nH]c1=O gave a growth of 137%. With COc1cccc(C(c2cc3c(cc2O)OCO3)N2CCOCC2)c1OC (configuration not stated) the growth was 97.1%. In the case of CC(=O)ON=C1C=CC(=C(C#N)c2ccccc2)C=C1, the growth is reported as -10.5% (active). In the case of O=C1/C(=C\c2ccc[nH]2)c2ccccc2N1c1ccccc1, the growth is reported as 94.4%. In the case of c1ccc2c(c1)Nc1cc3ccccc3cc1N2, the growth is reported as 7.75% (active). C=CCN1C(=O)c2cccc3c(-c4ccc5c(c4)ncn5C4CCCCC4)ccc(c23)C1=O gave a growth of 25.5%. In the case of COc1cccc(/C=C2\COc3ccc(O)cc3C2=O)c1, the growth is reported as -20.1% (active). FC(F)(F)c1cc(CNc2nc(Cl)ncc2Br)cc(C(F)(F)F)c1 was tested, and the growth was 85.2%. Compound NC(=O)c1c(NC(=O)c2ccc(Cl)cc2)sc2c1CCC(=O)C2 has a growth of 48.6%. In the case of C=C(C)[C@@H]1CC[C@]2(COC(C)=O)CC[C@]3(C)[C@H](CC[C@@H]4[C@@]5(C)CCCN(C(C)=O)C(C)(C)[C@@H]5CC[C@]43C)[C@@H]12, the growth is reported as -29.2% (active). Work on c1ccc(Cn2cc3c(c2)-c2oncc2CC3)cc1 yielded a growth of 11.5%.
